Sampled rows, rich in hits. Any-hit rate of the full collection: about 1.7%.
Prostate diff – LNCaP prostate cell differentiation activation | flow cytometry side scatter, 4 d | side scatter shift, % at 10 µM | 0.56% of 24,000 active;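 active = side scatter shift above 30%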;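 also: androgen-responsive LNCaP prostate cancer cells in charcoal-stripped serum medium; percent of cells past a gate set so DMSO wells show 10% shift; higher shift means more granular cells and more differentiation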
FPR binder – ligands of human FPR, also counter-screen for FPRL1 ligands; 0.74% of 24,000 active; AID 440; inhibition, % (test concentration not listed); P21462; FPR-expressing cells, fluorescent ligand binding, flow cytometry;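 also: 0% = buffer wells and 100% = receptor blocker peptide wells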
FPRL1 ligand – ligands of human FPRL1, also counter-screen for FPR ligands. AID 441. 0.3% of 24,000 active. P25090. FPRL1-expressing cells, fluorescent ligand binding inhibition, flow cytometry. inhibition, % (no concentration beside the values);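 also: 0% = buffer alone and 100% = receptor blocker peptide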
Target sequence (P25090 whole entry, looked up): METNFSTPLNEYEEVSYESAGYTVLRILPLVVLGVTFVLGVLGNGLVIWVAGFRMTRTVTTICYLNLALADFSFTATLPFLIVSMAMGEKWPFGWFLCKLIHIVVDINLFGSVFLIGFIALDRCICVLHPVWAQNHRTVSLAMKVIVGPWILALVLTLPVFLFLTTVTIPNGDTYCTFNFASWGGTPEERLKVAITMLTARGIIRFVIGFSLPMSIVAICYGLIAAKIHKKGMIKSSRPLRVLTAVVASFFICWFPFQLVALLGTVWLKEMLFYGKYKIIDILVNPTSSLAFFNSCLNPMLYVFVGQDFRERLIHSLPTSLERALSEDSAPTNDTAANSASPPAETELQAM
S aureus QS inh – inhibitors of bacterial quorum sensing in S. aureus | S. aureus RN6390 RNAIII-GFP reporter, AIP-induced, flow cytometry 3 h | inhibition, % at 2 µM | 0.3% of 24,000 active | AID 527;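 active = share of bacteria positive for the green fluorescent reporter and its mean brightness both inhibited by 50% or more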;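 also: 0% = AIP-stimulated control and 100% = unstimulated bacteria without AIP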
Active calls of the source: *; ? = inconclusive; / = not tested or not shown; ! = not confirmed by another sample. Rule as the data show it, unless noted: active = inhibition above about 30%; inconclusive = no clear call, values can overlap the other calls; inactive = below that.

SMILES	Prostate diff	FPR binder	FPRL1 ligand	S aureus QS inh
CCc1c(C)nc(SCC(=O)Nc2ccc(Br)cc2)[nH]c1=O	10	9	1	80*
Cc1ccc(S(=O)(=O)NC(C)C(c2cccs2)N2CCN(C)CC2)cc1 (stereo not drawn)	17	6	5	-1
CCOc1cc(C2C(C(=O)c3ccco3)=C(O)C(=O)N2CCc2ccccc2)ccc1O (stereo not drawn)	/	86*	-4	/
O=C(CCSc1nc(-c2ccco2)cc(C(F)(F)F)n1)Nc1ccc2c(c1)OCO2	8	3	-3	2
CN(C)c1ccc(CNC2CC(C)(C)NC(C)(C)C2)cc1	36*	-6	1	1
Cc1ccccc1-c1nc(CN2CCC(C(=O)NCCCN3CCOCC3)CC2)c(C)o1	16	-4	2	1
Cc1ccc(S(=O)(=O)c2c(C)nn(C(C)(C)C)c2OC(=O)c2ccco2)cc1	14	0	-2	-19
Cc1ccc2nc3c(cc(C(=O)NCc4ccccc4)c(=N)n3CCCn3ccnc3)c(=O)n2c1	31*	-7	3	-6
c1ccc(-c2nc(N3CCCCCC3)nc(-n3ccnc3)n2)cc1	8	8	0	19
COc1ccc(Cl)cc1N1CCN(CCNC(=O)Nc2ccccc2C)CC1	45*	14	-1	0
C=CCn1c(NC(=O)c2ccccc2)c(C#N)c2nc3ccccc3nc21	/	?	32*	/
COC(=O)N1CC(=O)N(OC)C1c1ccc(Cl)cc1Cl (stereo not drawn)	9	-3	3	3
COc1ccc2c(c1)OC1(C)CC2C(C(=O)c2ccccc2OC)C(=O)N1 (stereo not drawn)	11	0	-1	-3
Cc1ccc(-c2nc(C(=O)NC3CCCCCC3)no2)cc1	3	1	0	18
COCCCn1c(=N)c(C(N)=S)cc2c(=O)n3cccc(C)c3nc21	10	-4	0	1
COc1cccc(C2C(C(=O)c3cccs3)=C(O)C(=O)N2CCCn2ccnc2)c1OC (stereo not drawn)	13	32*	-1	0
CSc1ccc(C2C(C#N)=C(N)N(c3ccccc3)C3=C2C(=O)CCC3)cc1 (stereo not drawn)	5	3	-1	0
CC(=O)Oc1c(S(=O)(=O)c2ccc(C)cc2)c(C)nn1C(C)(C)C	1	-4	-5	78*
Cc1cccc(-n2nc3c(c2NC(=O)c2ccco2)CSC3)c1C	5	96*	-2	-2
Cc1nc(C)c(C(=O)C2=C(O)C(=O)N(CCCn3ccnc3)C2c2ccc(Cl)cc2)s1 (stereo not drawn)	/	38*	24	/
O=C(NCC(c1cccnc1)N1CCOCC1)Nc1ccccc1 (stereo not drawn)	0	-2	2	-1
CCCC(=O)Nc1cc(-c2cn3cccnc3n2)ccc1OC	10	-1	47*	-4
COc1ccc(C2C(C(=O)c3sc(C)nc3C)=C(O)C(=O)N2CCN(C)C)cc1 (stereo not drawn)	9	4	-2	0
COc1ccc(C(C)NC(=O)C2C(=O)NC3(C)CC2c2ccccc2O3)cc1 (stereo not drawn)	12	2	1	0
O=C(CN1C(=O)C2C3C=CC(C3)C2C1=O)N1CC=C(c2ccccc2)CC1 (stereo not drawn)	6	0	-1	-1
SMILES	Prostate diff	FPR binder	FPRL1 ligand	S aureus QS inh
COc1ccc(C2C(C(=O)c3cccs3)=C(O)C(=O)N2c2nnc(C)s2)cc1OC (stereo not drawn)	/	36*	27	/
CC(C)C(=O)N1CCN(c2nc(-c3ccccc3)c3c(c2C#N)CCCC3)CC1	11	-5	-5	57*
CCOC(=O)C1=C(C)NC(C)=C(C(=O)OC)C1c1cccc(Cl)c1Cl (stereo not drawn)	2	-4	-5	54*
O=C1C(CCS(=O)c2ccccc2)C(=O)N(c2ccccc2)N1c1ccccc1 (stereo not drawn)	2	34*	-7	2
O=C(NCc1ccco1)c1ccc2nc3sc4c(c3c(=O)n2c1)CCCC4	9	5	-5	10
Cc1ccccc1-c1nc(CN2CCC(C(=O)NCc3ccco3)CC2)c(C)o1	14	-7	-2	3
COc1ccccc1Oc1c(C)oc2c(CN(C)C)c(O)ccc2c1=O	/	22	30*	/
Cc1nnc(SCC(=O)Nc2ccc(Br)cn2)[nH]c1=O	5	4	2	-2
COc1ccc(-c2cc(C(F)(F)F)nc(NC3CCCC3)n2)cc1OC	0	7	32*	3
CCCCOc1cc(C(=O)NCCN(CC)CC)c2ccccc2n1	7	49*!	0	4
CCCOc1ccc(C2C(C(=O)c3ccco3)=C(O)C(=O)N2CCCn2ccnc2)cc1 (stereo not drawn)	/	55*	-5	/
CCOC(=O)Cc1cc(=O)n2[nH]c(C)c(C#N)c2n1	/	-15	-8	/
C=CCOc1ccc(C2C(C(=O)c3cccs3)=C(O)C(=O)N2c2nnc(C)s2)cc1 (stereo not drawn)	/	43*	21	/
Cn1c(=O)n(CCc2ccccc2)c(=O)c2c1nc1n2CCN1Cc1ccco1	3	2	-6	96*
COc1cc(NC(=O)c2ccc(COCC(F)(F)F)o2)cc(OC)c1OC	10	-7	2	2
COc1ccc(-c2cn3cccnc3n2)cc1NC(=O)CC(C)C	14	3	40*	-5
Cc1ccccc1-c1nc(CN2CCC(C(=O)NCCCN3CCCC3)CC2)c(C)o1	65*	3	1	0
COc1ccc(Cl)c(N2CCN(CCCNC(=O)Nc3ccc(C)cc3)CC2)c1	40*	-6	-2	4
Cc1ccsc1C1C2=C(CCCC2=O)Nc2ncnn21 (stereo not drawn)	11	9	-2	0
CC(C)Oc1ccc(C2C(C(=O)c3ccco3)=C(O)C(=O)N2Cc2cccnc2)cc1 (stereo not drawn)	/	16	-2	/
Cc1ccc(C)c(Cn2c(=O)c3c(nc4n3CCN4Cc3ccco3)n(C)c2=O)c1	7	8	0	9
CCN1CCN(C(c2cccs2)C(C)NS(=O)(=O)c2ccc(Br)cc2)CC1 (stereo not drawn)	32*	-4	7	-4
CC1Cc2ccccc2N1C(=O)C1CCCN(S(=O)(=O)c2cccc3nsnc23)C1 (stereo not drawn)	14	-1	-2	0
CCOC(=O)Cc1cc(=O)n2[nH]c(C)c(-c3ccccc3)c2n1	/	51*	26	/
COC(=O)c1ccc(CNC(=O)COc2ccccc2Br)o1	7	-10	4	1
COc1ccc(-c2ccc(-c3noc(-c4ccccc4)n3)c(OC)n2)cc1	34*	1	-5	11
c1ccc(-c2ccc(C(c3ccccc3)n3ccnc3)cc2)cc1 (stereo not drawn)	3	6	3	58*
Cc1c(C(=O)N2CCCC2)oc2c1-c1[nH]ncc1CC2	6	-5	1	1
CC(O)c1n(C)c(Cl)c[n+]1C (stereo not drawn)	21	0	4	0
